Several values for one entry are separate records, joined by “and”; a condition that tells them apart may be missing. Identical values can stand only once. Inconclusive results are not listed. A call without a number means that no potency is given here. Activity calls are given as the source filed them. The call rests on the fitted dose curve; in most records, active means well fitted activation curve with a large enough effect in the repeat runs; inconclusive means weak or mixed curves; inactive means flat fitted curve, though single readings scatter.

Among the data in PubChem BioAssay (Tox21) are Potency and cytotoxicity increase values, retold here.
Potency means the concentration at half of the fitted maximal effect.

The first assay is described as follows: A CellTox Green Cytotoxicity Assay to monitor cytotoxicity in HepG2 cells - 32 hour (AID 1224883). Further: nearly all actives have a fitted effect of over 50% in size. The following applies: CellTox Green fluorescence; series mostly up to 76.8 µM. A digest of the protocol:
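Measurements at 0, 8, 16, 24, 32 and 40 h of treatment captured CellTox Green fluorescence in HepG2 cells that had been co-plated with reagent and preincubated 5 h at 37 C/5% CO2.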
With `N#Cc1ccc(N(CC(N)=O)CC(F)(F)F)cc1C(F)(F)F`, the Potency entry was “inactive”.
Regarding `CCCCn1cc[n+](C)c1.[Cl][Fe-]([Cl])([Cl])[Cl]`, the Potency entry was “inactive”.
As for `CN1C2CCC(C)(C)C1CC(OC(=O)C(O)(c1cccs1)c1cccs1)C2` (stereo not drawn), the Potency entry was “inactive”.
For the molecule `O=C(O)[C@H](O)[C@@H](O)C(=O)O`, the Potency entry is “inactive”.
Consider `ClC1=C(Cl)[C@]2(Cl)[C@H]3[C@H]([C@@H]4C=C[C@H]3C4)[C@@]1(Cl)C2(Cl)Cl`, for which the Potency was 54.9 µM (active).
For the molecule `CCNc1nc(NC(C)C(C)C)nc(SC)n1` (stereo not drawn), the Potency result is “inactive”.
`[Cl-].[Cl-].[Cl-].[Yb+3]`: the Potency result was “inactive”.
On to `CCN(CC)CCc1c[nH]c2ccccc12`, for which the Potency result was “inactive”.
Consider `O=C(O)CCCCCCNC1c2ccccc2CCc2ccccc21`, for which the Potency entry is “inactive”.
Take `C#CCO`: the Potency result was “inactive”.
Consider `CCn1cc[n+](C)c1` (tested in a mixture with another compound), for which the Potency result was “inactive”.
`CC(=O)[O-].CC(=O)[O-].O.O.[Zn+2]`: the Potency entry was “inactive”.
Take `Clc1cc(Cl)c(-c2cc(Cl)c(Cl)cc2Cl)cc1Cl`: the Potency entry was “inactive”.
Consider `O=S(=O)(O)F`, for which the Potency entry is “inactive”.
Turning to `COC(=O)/C=C(\C)OP(=O)(OC)OC`, the Potency result was “inactive”.
Same read-out and setting: under `CN=C=O` stands “inactive”; under `CNN`, “inactive”.
With `CC[C@H](C)[C@H]1O[C@]2(C=C[C@@H]1C)C[C@@H]1C[C@@H](C/C=C(\C)[C@@H](O[C@H]3C[C@H](OC)[C@@H](O[C@H]4C[C@H](OC)[C@@H](NC)[C@H](C)O4)[C@H](C)O3)[C@@H](C)/C=C/C=C3\CO[C@@H]4[C@H](O)C(C)=C[C@@H](C(=O)O1)[C@]34O)O2`, the Potency was 11 µM (active).
On to `O=[N+]([O-])c1ccccc1-c1ccccc1`, for which the Potency entry is “inactive”.
Take `COc1c2c(cc3c1OCO3)CCN(C)C2`: the Potency entry is “inactive”.
Turning to `BrCC(Br)(Br)Br`, the Potency result is “inactive”.
The same measure, in the same setting: the figure for `CCC[CH2][Sn]([CH2]CCC)([CH2]CCC)[CH2]CCC` is 15.5 µM (active); for `O=[N+]([O-])c1cc(C(F)(F)F)c(Cl)c([N+](=O)[O-])c1Nc1ncc(C(F)(F)F)cc1Cl` it is 4.9 µM (active).
Consider `CCCCN(CCCC)C(=S)[S-].CCCCN(CCCC)C(=S)[S-].[Ni+2]`, for which the Potency result was “inactive”.
On the same count and under the same terms, the entry for `CCCCn1cc[n+](C)c1` (tested in a mixture with another compound) is “inactive”; for `CCC(C)Br` (stereo not drawn) it is “inactive”; for `C[N+]1(C)[C@@H]2CC[C@H]1CC(OC(=O)C(CO)c1ccccc1)C2` (stereo partly drawn) it is “inactive”.
Consider `CCCCc1ccccc1`, for which the Potency result was “inactive”.
Consider `NC(=O)C(Cl)Cl`, for which the Potency entry is “inactive”.
With `COP(=S)(OC)Oc1ccc([N+](=O)[O-])c(C)c1`, the Potency result is “inactive”.
Consider `CNC(=O)Oc1cc(C)cc(C(C)C)c1`, for which the Potency result is “inactive”.
For the molecule `CN`, the Potency result is “inactive”.
Still for that read-out and setting: under `CCNS(=O)(=O)C(F)(F)C(F)(F)C(F)(F)C(F)(F)C(F)(F)C(F)(F)C(F)(F)C(F)(F)F` stands “inactive”; under `[F][Sn]([c]1ccccc1)([c]1ccccc1)[c]1ccccc1`, 1.95 µM (active).
For `Clc1c(Cl)c(Cl)c(Cl)c(Cl)c1Cl`, the cytotoxicity increase was -1.01% [at 6.97 µM] (inactive).
With `Nc1nc(N)c(N)c(N)n1`, the Potency is 55.2 µM (active).
Regarding `Fc1ccc(C(OCCN2CCN(CCCc3ccccc3)CC2)c2ccc(F)cc2)cc1`, the Potency is 23.9 µM (active).
Consider `CCN(CC)C(=O)N[C@@H]1C=C2c3cccc4[nH]cc(c34)C[C@@H]2N(C)C1`, for which the Potency result is “inactive”.
In the case of `O=C1C2(Cl)C3(Cl)C4(Cl)C(Cl)(Cl)C5(Cl)C3(Cl)C1(Cl)C5(Cl)C24Cl` (stereo not drawn), the Potency was 24.1 µM (active) and 41.8 µM (active).

A further assay is described as follows: A CellTox Green Cytotoxicity Assay to monitor cytotoxicity in HEK293 cells - 8 hour (AID 1224884). Further: nearly all actives have a fitted effect of over 35% in size. The following applies: CellTox Green fluorescence; series mostly up to 76.8 µM. In short, it runs like this:
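Tox21 screen in HEK293: membrane-impermeant cyanine dye fluoresces on binding dead-cell DNA; compound pinned 5 h post-seeding, plates held at 37 C, signal read repeatedly through 40 h.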
In the case of `N#Cc1ccc(N(CC(N)=O)CC(F)(F)F)cc1C(F)(F)F`, the Potency entry was “inactive”.
In the case of `CCCCn1cc[n+](C)c1.[Cl][Fe-]([Cl])([Cl])[Cl]`, the Potency entry is “inactive”.
The same measure, in the same setting: under `CN1C2CCC(C)(C)C1CC(OC(=O)C(O)(c1cccs1)c1cccs1)C2` (stereo not drawn) stands “inactive”; under `O=C(O)[C@H](O)[C@@H](O)C(=O)O`, “inactive”; under `ClC1=C(Cl)[C@]2(Cl)[C@H]3[C@H]([C@@H]4C=C[C@H]3C4)[C@@]1(Cl)C2(Cl)Cl`, 54.9 µM (active).
For the molecule `CCNc1nc(NC(C)C(C)C)nc(SC)n1` (stereo not drawn), the Potency result is “inactive”.
Turning to `[Cl-].[Cl-].[Cl-].[Yb+3]`, the Potency entry is “inactive”.
Take `CCN(CC)CCc1c[nH]c2ccccc12`: the Potency entry is “inactive”.
Regarding `O=C(O)CCCCCCNC1c2ccccc2CCc2ccccc21`, the Potency entry is “inactive”.
Same read-out and setting: the entry for `C#CCO` is “inactive”.
With `CCn1cc[n+](C)c1` (tested in a mixture with another compound), the Potency result is “inactive”.
For `CC(=O)[O-].CC(=O)[O-].O.O.[Zn+2]`, the Potency entry was “inactive”.
Still for that read-out and setting: the entry for `Clc1cc(Cl)c(-c2cc(Cl)c(Cl)cc2Cl)cc1Cl` is “inactive”.
As to `O=S(=O)(O)F`, the Potency entry is “inactive”.
On to `COC(=O)/C=C(\C)OP(=O)(OC)OC`, for which the Potency entry is “inactive”.
In the case of `CN=C=O`, the Potency entry was “inactive”.
Still for that read-out and setting: the entry for `CNN` is “inactive”; for `CC[C@H](C)[C@H]1O[C@]2(C=C[C@@H]1C)C[C@@H]1C[C@@H](C/C=C(\C)[C@@H](O[C@H]3C[C@H](OC)[C@@H](O[C@H]4C[C@H](OC)[C@@H](NC)[C@H](C)O4)[C@H](C)O3)[C@@H](C)/C=C/C=C3\CO[C@@H]4[C@H](O)C(C)=C[C@@H](C(=O)O1)[C@]34O)O2` it is 13.8 µM (active).
In the case of `O=[N+]([O-])c1ccccc1-c1ccccc1`, the Potency entry was “inactive”.
Regarding `COc1c2c(cc3c1OCO3)CCN(C)C2`, the Potency result is “inactive”.
With `BrCC(Br)(Br)Br`, the Potency result is “inactive”.
Take `CCC[CH2][Sn]([CH2]CCC)([CH2]CCC)[CH2]CCC`: the Potency was 49 µM (active).
In the case of `O=[N+]([O-])c1cc(C(F)(F)F)c(Cl)c([N+](=O)[O-])c1Nc1ncc(C(F)(F)F)cc1Cl`, the Potency was 49 µM (active).
For `CCCCN(CCCC)C(=S)[S-].CCCCN(CCCC)C(=S)[S-].[Ni+2]`, the Potency entry was “inactive”.
On to `CCCCn1cc[n+](C)c1` (tested in a mixture with another compound), for which the Potency result is “inactive”.
`CCC(C)Br` (stereo not drawn): the Potency entry is “inactive”.
As for `C[N+]1(C)[C@@H]2CC[C@H]1CC(OC(=O)C(CO)c1ccccc1)C2` (stereo partly drawn), the Potency result was “inactive”.
Consider `CCCCc1ccccc1`, for which the Potency result was “inactive”.
Still for that read-out and setting: the entry for `NC(=O)C(Cl)Cl` is “inactive”; for `COP(=S)(OC)Oc1ccc([N+](=O)[O-])c(C)c1` it is “inactive”.
For the molecule `CNC(=O)Oc1cc(C)cc(C(C)C)c1`, the Potency result is “inactive”.
Take `CN`: the Potency result was “inactive”.
Regarding `CCNS(=O)(=O)C(F)(F)C(F)(F)C(F)(F)C(F)(F)C(F)(F)C(F)(F)C(F)(F)C(F)(F)F`, the Potency result is “inactive”.
As to `[F][Sn]([c]1ccccc1)([c]1ccccc1)[c]1ccccc1`, the Potency is 5.49 µM (active).
For `Clc1c(Cl)c(Cl)c(Cl)c(Cl)c1Cl`, the cytotoxicity increase is -13.2% [at 6.97 µM] (inactive).
With `Nc1nc(N)c(N)c(N)n1`, the Potency is 49.2 µM (active).
Turning to `Fc1ccc(C(OCCN2CCN(CCCc3ccccc3)CC2)c2ccc(F)cc2)cc1`, the Potency is 21.3 µM (active).
Regarding `CCN(CC)C(=O)N[C@@H]1C=C2c3cccc4[nH]cc(c34)C[C@@H]2N(C)C1`, the Potency result was “inactive”.
As for `O=C1C2(Cl)C3(Cl)C4(Cl)C(Cl)(Cl)C5(Cl)C3(Cl)C1(Cl)C5(Cl)C24Cl` (stereo not drawn), the Potency was 34.1 µM (active) and 52.6 µM (active).
